# Data as given in PubChem BioAssay AID2494 (National Center for Advancing Translational Sciences (NCATS), 2010).
# Calls of active or inactive are those of the source.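 Rule for the calls: active = compounds that inhibit caspase-1 with a complete, partial or top-dose-only concentration response; inactive = the rest.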
# Target: Caspase-1 (Homo sapiens) (UniProt P29466)
# Test: Confirmation Assay for Allosteric/Competitive Inhibitors of Caspase-1
# Conditions: Caspase-1 enzyme, fluorogenic peptide substrate, kinetic rate
# Text: NIH Molecular Libraries Screening Centers Network [MLSCN] NIH Chemical Genomics Center [NCGC] MLSCN Grant: 1 X01 MH078950-01 PI Name: Dr. James Wells, Dr. Enrique Perez-Paya, Dr.Janice Williams, Dr. Dennis Wolan, a person NCGC Assay Overview: The caspases (Cysteine Aspartyl Protease) comprise a related family of 14 dimeric proteases that are critical mediators of apoptosis (programmed cell death) and inflammation. The caspases represent an important class of drug targets for stroke, ischemia, cancer and inflammatory diseases. […] One goal of this project was to identify compounds that act as allosteric inhibitors via stabilizing the procaspase form of the enzyme. Previous work in Well's laboratory has shown that such allosteric inhibitors can be identified and these act by binding at the dimer interface of enzyme (Hardy, Lam et al., 2004). The biochemical assay was configured using purified caspase 1 at a high enzyme concentration to promote formation of the homodimers and thus facilitate the identification of allosteric inhibitors. The overall goal was to identify reversible inhibitors with better drug-like properties than the currently available set of aspartyl-containing peptidomimetics that covalently bind the active site. Caspase 1 was assayed using the profluorescent substrate […]. After initiation of the assay with substrate the plates were rapidly read using an automated robotic system (Kalypsys, Inc.) to maintain consistent timing. A kinetic mode of detection was used where the initial rate was collected (estimated final product formation was ~10%). Compounds were screened as a concentration-titration series that ranged from 57 uM to 0.7 nM. Below is the protocol used for caspase 1.
# Caspase-1 was dispensed ([…]) into a 1536-well black solid-bottom microplate (Greiner Bio-One, Monroe, USA) using a Bio-RAPTR (Beckman Coulter, Fullerton, USA) nanoliter dispenser for automated addition of reagents, to give a final enzyme concentration of 2 nM. Assay buffer was 50 mM HEPES, pH7.4, containing 1M sodium citrate, 100 mM NaCl, 0.1 mM EDTA, 10 mM DTT, 0.01% CHAPS, 1% DMSO, and 0.1 mg/mL bovine serum albumin (BSA). Aliquots of test compound (23 nL) from a DMSO stock solution were transferred to the enzyme-containing wells using a pintool transfer station (Kalypsys Inc., San Diego, USA), and the plates were incubated for 15 min at room temperature. Each compound was added as a 12-point titration in duplicate. Substrate was dispensed ([…]) to give a final caged fluorescent peptide substrate (Ac-LEHD-AMC) concentration of […], and the initial reaction rate was monitored over 20 min at room temperature. Free AMC was measured by fluorescence detection (lex=340 nm, lem=450) with a ViewLux charge-coupled device-based imager (PerkinElmer, Waltham, USA). Percent inhibition was calculated from the median values of the uninhibited and the uncatalyzed controls, and IC50 values were determined by fitting the concentration-response data with a four-parameter Hill equation as previously described (http://www.ncgc.nih.gov/pub/openhts/curvefit/).
Structure (SMILES),Potency,outcome
CCOC(=O)C[C@@H](C#N)NC(=O)[C@@H]1CCCN1C(=O)[C@@H](NC(=O)c1ccc(N)c(Cl)c1)C(C)(C)C,145 nM (active),–
CC(C)(C)[C@H](NC(=O)c1ccc(C(F)(F)F)cc1)C(=O)N1CCC[C@H]1C(=O)N[C@H](C#N)CC(=O)O,8.33 nM (active),–
CC(=O)N[C@@H](Cc1ccc(O)cc1)C(=O)N[C@H](C(=O)N[C@@H](C)C(=O)N[C@H](C#N)CC(=O)O)C(C)C,2.51 nM (active),–
Cc1ccccc1C(=O)N[C@H](C(=O)N1CCC[C@H]1C(=O)N[C@H](C#N)CC(=O)O)C(C)(C)C,2.78 nM (active),–
CC(C)(C)[C@H](NC(=O)c1cc(Cl)cc(Cl)c1)C(=O)N1CCC[C@H]1C(=O)N[C@H](C#N)CC(=O)O,0.436 nM (active),–
CONC(=O)C[C@@H](C#N)NC(=O)[C@@H]1CCCN1C(=O)[C@@H](NC(=O)c1ccc(N)c(Cl)c1)C(C)(C)C,145 nM (active),–
COc1ccc(C(=O)N[C@H](C(=O)N2CCC[C@H]2C(=O)N[C@H](C#N)CC(=O)O)C(C)(C)C)cc1Cl,0.439 nM (active),–
CC(C)(C)[C@H](NC(=O)c1ccc(N)c(Cl)c1)C(=O)N1CCC[C@H]1C(=O)N[C@H](C#N)Cc1nn[nH]n1,20.4 nM (active),–
CC(C)(C)[C@H](NC(=O)c1ccc(N)c(Cl)c1)C(=O)N1CCC[C@H]1C(=O)N[C@H](C#N)CC(=O)O,0.316 nM (active),–
CC(=O)N[C@H](C(=O)N[C@@H](C)C(=O)N[C@H](C#N)CC(=O)O)C(C)C,–,inactive
